This is part of a sample that, as a whole, favours compounds with a hit. Of some 83,000 tested, about 20% had one in any assay.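 Single-concentration screen, 48 h exposure, 96-well plates. Endpoint: percent growth. Below 10 = active.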 Unmarked numbers belong to inactive results. Activity calls are given as the source filed them.

Some test systems named below: BT-549 breast; MDA-MB-435 melanoma; SW-620 colon; HCT-116 colon; HCC-2998 colon; KM12 colon; MCF7 breast.
Assay in all cases: NCI-60 one-dose screen, 48 h (100 = growth as untreated, 0 = no growth, -100 = all killed)
Common to all, as to settings: 10 µM unless noted

In the case of `CC(C)C1=NOC(=O)C1=Cc1cn(-c2ccccc2)nc1-c1ccccc1`, the growth with BT-549 breast is 114%; with MDA-MB-435 melanoma it was 73.2%; in the experiment on SW-620 colon, 60.1%; in the experiment with HCT-116 colon, 28.9%; with HCC-2998 colon it was 91.8%; with KM12 colon it was 79.5%.

On to `CCOC(=O)C(=Cc1ccccc1[N+](=O)[O-])C(=O)OCC`, for which the growth in the experiment with MDA-MB-435 melanoma was 15.6%; in the experiment with SW-620 colon it was 19.2%; in the experiment on MCF7 breast, 10.4%; in the experiment with HCT-116 colon it was 7.82% (active); with HCC-2998 colon, 48.3%; in the experiment on KM12 colon, -17.7% (active).

For `O=c1[nH]cnc2c1ccn2C1OC(CO)C(O)C1O` (stereo unspecified), the growth in the experiment on BT-549 breast was 75.8%; in the experiment with SW-620 colon, 33.5%; in the experiment with MCF7 breast, 24.9%; with HCT-116 colon it was 54.9%; in the experiment on HCC-2998 colon, 69.3%; in the experiment on KM12 colon it was 75.1%.

With `Cn1cc(-c2nnc(-c3cn(C)c4ncc(Br)cc34)o2)c2ccccc21`, the growth was 95.2% in the experiment on BT-549 breast; 27.4% in the experiment on MDA-MB-435 melanoma; 83.6% in the experiment with SW-620 colon; 44.7% in the experiment on MCF7 breast; 98% with HCT-116 colon; 95.9% in the experiment on HCC-2998 colon. Besides, in the experiment with KM12 colon, the growth is 56.3%.

Consider `C=C(C)[C@@H]1CC[C@]2(C(=O)NCCCN)CC[C@]3(C)[C@H](CC[C@@H]4[C@@]5(C)CC[C@H](O)C(C)(C)[C@@H]5CC[C@]43C)[C@@H]12`, for which the growth with BT-549 breast was -2.14% [100 µM] (active); in the experiment with MDA-MB-435 melanoma, -32.4% [100 µM] (active); with SW-620 colon it was -36.2% [100 µM] (active); with MCF7 breast it was -8.46% [100 µM] (active); in the experiment on HCT-116 colon it was 1.97% [100 µM] (active); in the experiment with HCC-2998 colon, -23.4% [100 µM] (active). Further, the growth in the experiment on KM12 colon is -25.3% [100 µM] (active).

Turning to `CCCCC(CCCCCC(CCCC)C1NC(C)Cc2cc(OC)c(OC)cc21)C1NC(C)Cc2cc(OC)c(OC)cc21` (stereo unspecified), the growth was -73.4% (active) with MDA-MB-435 melanoma; -80.8% (active) in the experiment on SW-620 colon; -95.1% (active) in the experiment on MCF7 breast; -97.5% (active) with HCT-116 colon; -97.3% (active) with HCC-2998 colon; -94.7% (active) with KM12 colon.

Regarding `C=CCCCCCCCCC(=O)OC(C)C`, the growth in the experiment with BT-549 breast is 108%; with MDA-MB-435 melanoma, 111%; with SW-620 colon, 96.5%; in the experiment with MCF7 breast, 98.2%; with HCT-116 colon, 97.7%; with HCC-2998 colon, 112%. Moreover, the growth in the experiment on KM12 colon is 95.3%.

Take `C#C[C@]1(O)CC[C@H]2[C@@H]3CC=C4c5nc(Nc6ccccc6[N+](=O)[O-])sc5CC[C@]4(C)[C@H]3CC[C@@]21C`: the growth in the experiment with BT-549 breast is 34%; with MDA-MB-435 melanoma, 66.1%; in the experiment on SW-620 colon it was 76%; in the experiment with MCF7 breast, 56.9%; in the experiment on HCT-116 colon it was 45.7%; in the experiment with HCC-2998 colon, 61.1%. For the same compound, the growth with KM12 colon was 54.1%.

In the case of `Oc1c(CNCCNCc2cc(Cl)cc(Cc3ccccc3)c2O)cc(Cl)cc1Cc1ccccc1`, the growth with MDA-MB-435 melanoma was 22.8%; with SW-620 colon, 29.6%; in the experiment with MCF7 breast, 17.4%; in the experiment on HCT-116 colon it was 18.6%; with HCC-2998 colon, 20.2%; in the experiment with KM12 colon, 20.5%.

`COc1ccc(C2=C(c3cn(C)c4ccccc34)C(=O)OC2)cc1OC`: the growth in the experiment with BT-549 breast is 45.9%; in the experiment on MDA-MB-435 melanoma it was -8.21% (active); in the experiment on SW-620 colon, 19.7%; in the experiment on MCF7 breast, 18.8%; in the experiment on HCT-116 colon, 29.3%; in the experiment on HCC-2998 colon it was 65.9%. Moreover, the growth with KM12 colon is 26.4%.

`Cc1cccc(C[C@H](NC(=O)Nc2ccc(Cl)cc2F)C(=O)N[C@@H]2C(=O)N3C[C@H](O)C[C@H]3C(=O)N3CCN(C)C[C@H]3C(=O)N[C@@H](C)C(=O)N3C[C@H](C)C[C@H]3C(=O)O[C@H]2C)c1`: the growth in the experiment with BT-549 breast was 17.2%; in the experiment with MDA-MB-435 melanoma, 22.1%; in the experiment on SW-620 colon, 42.4%; in the experiment with MCF7 breast, 23%; in the experiment on HCT-116 colon, 9.83% (active); in the experiment with HCC-2998 colon it was 34.5%. The growth with KM12 colon is 40.5%.

As to `N#CCCc1c[nH]c2ccccc12`, the growth in the experiment with BT-549 breast was 97.6%; in the experiment with MDA-MB-435 melanoma it was 101%; in the experiment on MCF7 breast, 94.8%; in the experiment on HCT-116 colon, 92.8%.
